How the values were obtained:
Assay in all cases: PBM binding z-score (relative to random genomic background probes); higher = stronger binding; sequences stand for … in GC…GCGATTGACAGCGTAGAATGAAGG
[1] = test system: FXR:RXRa (NR concentration 270 nM, RXRa partner concentration 90 nM)
Procedure, shortened: (§1)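 Binding buffer was PBS pH 7.4 with 2% milk, 0.02% Triton X-100, 1 mM DTT, 0.2 mg/mL BSA and 0.4 mg/ml salmon testes DNA. In it, ligand-free nuclear receptor dimers were incubated 1 h on custom Agilent 4×180K protein-binding microarrays carrying double-stranded probes. Antibodies against each partner (one per run) detected binding, and z-scores were calculated against random background probes after regression normalization of scanned fluorescence.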

[2] = test system: LXRa:RXRa (NR concentration 270 nM, RXRa partner concentration 90 nM)
Procedure, shortened: as §1

[3] = test system: LXRa homodimer (NR concentration 270 nM)
Procedure, shortened: as §1

[4] = test system: LXRb:RXRa (NR concentration 270 nM, RXRa partner concentration 90 nM)
Procedure, shortened: as §1

[5] = test system: LXRb homodimer (NR concentration 270 nM)
Procedure, shortened: as §1

[6] = test system: PPARa:RXRa (NR concentration 270 nM, RXRa partner concentration 90 nM)
Procedure, shortened: as §1

[7] = test system: PPARg:RXRa (NR concentration 180 nM, RXRa partner concentration 90 nM)
Procedure, shortened: as §1

[8] = test system: PPARg:RXRa 270nM:90nM, anti-RXR (NR concentration 270 nM, RXRa partner concentration 90 nM)
Procedure, shortened: as §1

[9] = test system: PPARg:RXRa 30nM:10nM, anti-RXR (NR concentration 30 nM, RXRa partner concentration 10 nM)
Procedure, shortened: as §1

[10] = test system: PPARg:RXRa 90nM:30nM, anti-RXR (NR concentration 90 nM, RXRa partner concentration 30 nM)
Procedure, shortened: as §1

[11] = test system: PPARg:RXRa DBDmut IVT, anti-RXR (DBD mutation: RXRa K156A/R161A, NR concentration 270 nM, RXRa partner concentration 90 nM)
Procedure, shortened: as §1

[12] = test system: PPARg:RXRa IVT, anti-PPARg (NR concentration 270 nM, RXRa partner concentration 90 nM)
Procedure, shortened: as §1

[13] = test system: PPARg DBDmut:RXRa IVT, anti-PPARg (DBD mutation: PPARg1 K132A/R137A, NR concentration 270 nM, RXRa partner concentration 90 nM)
Procedure, shortened: as §1

[14] = test system: PPARg DBDmut IVT, anti-PPARg (DBD mutation: PPARg1 K132A/R137A, NR concentration 270 nM)
Procedure, shortened: as §1

[15] = test system: PPARg homodimer (NR concentration 180 nM)
Procedure, shortened: as §1

[16] = test system: PXR:RXRa (NR concentration 270 nM, RXRa partner concentration 90 nM)
Procedure, shortened: as §1

[17] = test system: PXR homodimer (NR concentration 270 nM)
Procedure, shortened: as §1

[18] = test system: RARa:RXR (NR concentration 270 nM, RXRa partner concentration 90 nM)
Procedure, shortened: as §1

[19] = test system: RARa homodimer (NR concentration 270 nM)
Procedure, shortened: as §1

[20] = test system: RARb:RXRa (NR concentration 270 nM, RXRa partner concentration 90 nM)
Procedure, shortened: as §1

Sequence	PBM binding z-score [1]	PBM binding z-score [2]	PBM binding z-score [3]	PBM binding z-score [4]	PBM binding z-score [5]	PBM binding z-score [6]	PBM binding z-score [7]	PBM binding z-score [8]	PBM binding z-score [9]	PBM binding z-score [10]	PBM binding z-score [11]	PBM binding z-score [12]	PBM binding z-score [13]	PBM binding z-score [14]	PBM binding z-score [15]	PBM binding z-score [16]	PBM binding z-score [17]	PBM binding z-score [18]	PBM binding z-score [19]	PBM binding z-score [20]
TATACAGCGTCAAAGGCCAGAGTACGAATGTCGA	-0.579	-0.473	-0.358	-0.616	-0.382	0.0937	1.16	1.62	0.56	1.13	-0.701	0.258	-0.154	0.515	-0.844	-0.442	-0.0905	-0.513	-0.705	0.524
GCAGACAGGTGAAACGCAGCTAACTCAGGGTGGC	-0.722	-0.436	-0.887	-0.728	-1.13	0.359	0.371	-0.353	-0.974	-0.585	0.771	0.278	-1.29	-0.6	-1.08	-0.921	-0.971	-0.616	-1.12	0.0872
ATCGAAAGGACGAAGGTGAGTATACCCACCCGAA	-0.0229	0.0207	-0.291	-0.347	-0.118	-0.0423	1.05	0.837	0.489	0.641	-0.74	0.283	-0.404	-0.244	0.0409	0.00854	-0.3	-0.0536	0.0942	1.17
CGAACTAGGTCAGAACAGGACAGTCAAGGATGAT	1.77	1.06	0.173	0.627	-0.362	3.31	5.24	4.41	1.74	3.31	7.24	7.46	1.4	0.732	0.7	1.08	0.108	1.05	0.263	3.08
TTACCAAGGTGAAAAGTCGTTGATGCACGCCTTG	0.666	0.719	-0.432	0.311	-0.57	2.25	2.75	4.56	2.5	4.19	1.72	2.64	0.0551	0.367	0.274	0.136	-0.523	0.987	-0.563	1.06
CCTCGGTGGACAACAGGAGGTCAGAGCTGCCAGA	0.578	1.81	1.76	1.05	-0.647	1.67	0.123	0.139	-0.911	-0.207	-0.628	0.0551	-1.3	-1.14	0.735	1.53	0.332	1.77	0.503	1.93
ATCGAAAGGGCGAAGGTGAGTATACCCACCCGAA	0.199	0.432	-0.538	0.0351	-0.165	1.72	1.93	2.33	0.766	1.93	-0.906	0.809	0.146	-0.234	1.04	0.359	-0.166	1.03	-0.384	1.94
CTCGAAAGGTCGGTTGAGGTTAGTATACGGATAA	3.06	2.88	0.205	1.97	0.0146	2.81	0.316	1.21	0.186	0.845	-0.0127	0.923	0.234	-0.683	1.47	4.96	0.435	3.04	0.202	3.06
TATACAGGGTCAAAGGCCAGAGCACGAATGTCGA	6.57	6.15	1.83	4.68	2.53	5.83	7.89	7.51	5.16	7.77	2.75	4.99	1.39	1.27	1.83	4.17	0.0861	5.31	0.94	4.36
CGAACTAGGTCAGAACAGGACAATGAAGGATGAT	1.42	1.2	0.0697	0.618	-0.134	3.06	5.27	4.32	1.93	3.26	6.72	7.28	2.05	0.683	0.602	1.23	0.343	0.703	0.399	2.98
CGAACGAGGGCATGCGTTGATAGCAAATGCCGAT	0.569	0.207	-0.45	0.0933	-0.834	1.12	0.923	0.579	-0.693	0.0948	2.51	1.72	-0.297	-0.501	0.165	0.344	-0.453	0.5	-0.165	1.95
CGAACTAGGTCATCCAGGACAGTGTATACATTGA	4.45	2.66	0.861	2.24	0.0566	4.61	7.47	6.1	3.25	5.65	8.32	8.01	2.41	1.17	1.54	2.03	1.29	2.33	0.356	4.02
AGAATGAGGTGATACGTAGATCAGGGAAGAAAGT	0.335	-0.0138	-0.435	-0.252	-0.444	1.52	1.16	1.16	0.448	0.958	4.06	2.23	1.58	0.564	0.0718	-0.029	0.133	0.117	-0.0248	0.411
CCTGCTAGGTCATTGGTCAGCTAAAGCAGCTCGC	4.06	3.07	0.559	2.13	0.108	3.56	3.71	4.63	1.79	4.05	3.86	3.73	0.135	-0.404	1.24	1.47	0.029	2.07	-0.492	3.97

— the supplement of paper PMC6555819
